# Screening results (PubChem)
# Sampled rows, rich in hits. Any-hit rate of the full collection: about 8%.
# MARV entry inh = inhibitors of Marburg virus binding or entry into cells; Marburg virus pseudotype entry/binding inhibition, cell-based; Potency, µM (titrated, usually from 49.2 µM), usual class: inhibitors; hit rate 6.5% among 18,000; AID 720532
# Lassa entry = inhibitors of Lassa virus binding or entry into cells; Lassa virus pseudotyped entry inhibition, cell-based qHTS; Potency, µM (highest dose often 49.2 µM), most hits filed as inhibitors; hit rate 4.1% among 18,000; AID 720533
# A number is an active result; 0 = inactive; ? = inconclusive; - = no result shown; ! = a repeat was not active; [ ] = another dose, or the depositor's remark. The call rests on the fitted dose curve; tested in HEK293 cells.
SMILES,MARV entry inh,Lassa entry
CCC(=O)c1ccc2c(c1)N(CCCN(C)C)c1ccccc1S2,22µM,32µM
COc1ccc(C=C2c3ccccc3C(=O)c3ccccc32)cc1O,1µM,?
CCCCCCC[n+]1ccc(-c2cc[n+](CCCCCCC)cc2)cc1,0,0
Cc1ccc(CNc2ncnc3sc(C(=O)N4CCC[C@H]4C(N)=O)c(C)c23)o1,0,0
CCC[C@H]1CN(c2ccccc2)C(=O)[C@H]1CC(=O)Nc1ccccc1,0,0
O=C(CCCN1CCC2(CC1)C(=O)N(Cc1cccc(F)c1)CN2c1ccccc1)c1ccc(F)cc1,8.91µM,15.8µM
Cc1c(-c2ccc(O)cc2)nn(-c2ccc(O)cc2)c1-c1ccc(OCCN2CCCCC2)cc1,4µM,32µM
COc1cccc(-c2cc3c(c(OC)c2)OCCN(Cc2ccccc2O)C3)n1,0,5.6µM
CCCC(=O)O[C@]1(C(=O)CO)CC[C@H]2[C@@H]3CCC4=CC(=O)CC[C@]4(C)[C@H]3[C@@H](O)C[C@@]21C,0,0
COc1cc(-c2ccc(-[n+]3nc(-c4ccccc4)nn3-c3ccc([N+](=O)[O-])cc3)c(OC)c2)ccc1-[n+]1nc(-c2ccccc2)nn1-c1ccc([N+](=O)[O-])cc1,14µM,14µM
CC1(C)CCC2=C(O1)c1ccccc1C(=O)C2=O,11µM,7.1µM
COCc1c(C(=O)N2CCN(c3ccccc3)CC2)cnn1-c1nccc(-c2ccco2)n1,0,0
COc1ccc2c(c1)C(c1cc(OC)c(OC)c(OC)c1)CC(=O)O2 (stereo unspecified),0,0
OCC1=CC[N+]2(Cc3ccccc3)CCC(O)[C@@H]12 (stereo partly specified),0,0
N#CCCCS(=O)(=O)c1nnnn1-c1ccccc1,?,0[8.59 µM]
COc1ccc2c(c1)-c1nc(-n3ncc(C(=O)NCC4CCCN(C)C4)c3C3CC3)ncc1CC2 (stereo unspecified),?,0
CN(C)CC(O)Cn1c2ccc(Br)cc2c2cc(Br)ccc21 (stereo unspecified),7.94µM,22.4µM
C=CCC12C=C(OC)C(=O)C(C1=O)C(c1ccc(OC)cc1)C2C (stereo unspecified),0[8.59 µM],0[8.59 µM]
C#Cc1cccc(Nc2ncnc3cc(OCCOC)c(OCCOC)cc23)c1,0,?
CC(=O)O[C@H]1C[C@@H](O[C@@H]2[C@H](C)O[C@H](O[C@@H]3[C@H](C)O[C@H](O[C@@H]4CC[C@@]5(C)[C@@H](CC[C@]6(C)[C@]5(C)C[C@H](O)[C@]5(C)[C@@H](C7=CC(=O)OC7)CC[C@@]56O)C4)C[C@@H]3O)C[C@@H]2O)O[C@@H](C)[C@H]1O[C@H]1O[C@@H](CO)[C@@H](O)[C@@H](O)[C@@H]1O,0.89µM,0.89µM
Clc1ccc(C2(Cn3cncn3)OCCO2)c(Cl)c1,0,0
C[C@@H](CN1c2ccccc2Sc2ccccc21)N(C)C,10µM,0
COCC(=O)Nc1cc(C(=O)N2CCc3c([nH]c4ccccc34)C2)cc2nc(-c3ccccc3)n(C)c12,0,0
NC(N)=NN=C(/C=C/c1ccc([N+](=O)[O-])o1)/C=C/c1ccc([N+](=O)[O-])o1,14µM,6.3µM
COc1cccc2c1C(=O)c1c(O)c3c(c(O)c1C2=O)C[C@@](O)(C(=O)CO)C[C@@H]3O[C@H]1C[C@H](N)[C@H](O[C@@H]2CCCCO2)[C@H](C)O1,1.25µM,1.12µM
SMILES,MARV entry inh,Lassa entry
C[C@@H]1CC[C@H]2C(=O)O[C@@H](Cc3ccccc3)CN2[C@@H]1c1ccc(Br)cc1,0[8.59 µM],0[8.59 µM]
COc1cc(/C=C/C(=O)N2CCCCC2=O)cc(OC)c1OC,13µM,11µM
C=C1[C@@H]2CC[C@@H](C2)C1(C)C,0,0
CCCCCCCCCCC1=C(C)C(=O)C(OC)=C(OC)C1=O,0,0
Cc1cc(O)cc(C)c1C=Cc1cncc(-c2nn[nH]n2)c1,0,0
COc1ccc(-c2ccc(C(=O)N(C)Cc3csc(C)n3)c(N3CCC(N4CCc5ccccc5C4)CC3)n2)cc1,0,0
O=C(OCc1cn([C@H]2C[C@H](c3ccc(Cl)cc3)N(C(=O)C3CCCCC3)C[C@H]2O)nn1)c1ccccc1,?,0
FC(F)(F)c1cccc(Nc2nccc(-c3cnn4nc(-c5ccccc5)ccc34)n2)c1,19.9µM,-
Cn1cc(C2=C(c3cn(CCCSC(=N)N)c4ccccc34)C(=O)NC2=O)c2ccccc21,15.8µM,17.8µM
O=C(c1ccc(N2CCC(NCCCn3ncc4ccccc43)CC2)cc1)N1CCOCC1,?,0
COc1ccc(-c2nc3cc(C)ccc3cc2CN(C(=O)c2ccco2)C2CC2)cc1OC,0,0
CN(C)C(=O)NC1CCCCCCC1,0,0
COc1cc(=O)n2c(c1C(=O)N(C)Cc1nonc1C)CCN(Cc1cccc3ccccc13)CC2,0,0
CC(C)=CCC12CC3[C@@H](O)C(C(=O)c4ccccc4)(C1=O)C(=O)C(CC=C(C)C)(C2=O)C3(C)C (stereo partly specified),0[8.59 µM],-
COc1ccc(NC(=O)c2cc(OCCCN(C)C)nn2Cc2ccccc2)cc1,8.9µM,?
Cc1cc(C)c2c(CN(C)Cc3ccccc3)cc(=O)oc2c1,2.23µM,?
COc1cc2ncn(-c3cc(OCc4ccccc4C(F)(F)F)c(C(=O)N(C)C)s3)c2cc1OC,?,0
COC(=O)N1C(c2ccccc2)=Cc2ccccc2C1CC(C)=O (stereo unspecified),0[8.59 µM],0[8.59 µM]
CCCCC/C=C\C/C=C\C/C=C\C/C=C\CCCCCC(N)=O,0,0
Cc1[nH]ccc2c1[nH]c1cc(=O)ccc12,12.6µM,?
CC1(C)S[C@@H]2[C@H](NC(=O)C(c3ccccc3)S(=O)(=O)O)C(=O)N2[C@H]1C(=O)O (stereo partly specified),0,0
COc1ccc2[nH]cc(CCNc3ncncc3-c3ccccc3CN(C)C)c2c1,?,0
O=C(c1cccs1)N1C[C@@H](O)[C@@H](n2cc(C3CC3)nn2)C[C@@H]1c1ccc(Cl)cc1,0,-
Cc1ccc(S(=O)(=O)N2CCC(=O)N([C@H](COCc3cccc(C(F)(F)F)c3)Cc3ccccc3)CC2)cc1,11µM,?
CCN1C(=O)CC(CC(=O)N2CCC(c3nc4ccc(F)cc4[nH]3)CC2)(c2ccccc2C)C1=O (stereo unspecified),0,0
SMILES,MARV entry inh,Lassa entry
Cc1cccc2cc(CNCCCN3CCCC3=O)c(N3CCN4CCCC4C3)nc12 (stereo unspecified),?,0
CC(=O)[C@]1(O)Cc2c(O)c3c(c(O)c2[C@@H](O[C@H]2C[C@H](N)[C@H](O)[C@H](C)O2)C1)C(=O)c1c(O)cccc1C3=O,0.056µM,-
COC(=O)[C@@H]1CC[C@H](C)[C@@H](c2ccc(C)cc2)N1C(=O)c1ccc(C=NO[C@H](C)CN2CCCc3nc(C)c(C)cc32)cc1,?,0[8.59 µM]
C=CCN1C[C@H](C(=O)N(CCCN(C)C)C(=O)NCC)C[C@@H]2c3cccc4[nH]cc(c34)C[C@H]21,7.94µM,0
CCCCCCCCCCCCSCCOCCO,0,0
O=C(O)Cc1cccc(OCCCN(Cc2cccc(C(F)(F)F)c2Cl)CC(c2ccccc2)c2ccccc2)c1,0,?
COC(=O)C1=C[C@@H]([C@@H](C)[C@H](OC)c2ccccc2Br)[C@@H]2OCC[C@H]12,0[8.59 µM],0[8.59 µM]
Cc1cc(=O)oc2cc(OCc3cn(CC(=O)c4ccc(O)cc4)nn3)ccc12,0,0
